About 20,000 (21%) of roughly 96,000 compounds were called active.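 Rule for the calls: active = CYP2C19 inhibition above a set limit at 5 µM in the primary screen (cut at about 50% in these data); inactive = the rest.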 These entries were drawn from the full list.
biological target: Cytochrome P450 2C19 (Homo sapiens) (UniProt P33261); assay: blockers of cytochrome P450 2C19 activity – biochemical, luminescence, ADME assay, primary screen (AID 778); details: CYP2C19 Supersomes, luciferin-H EGE luminescence, 30 min; at 5 µM; hits give high values;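 note: plate controls were negative control wells for no effect and 2.5 mM tranylcypromine positive control for full effect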
Sequence (P33261 whole entry, looked up): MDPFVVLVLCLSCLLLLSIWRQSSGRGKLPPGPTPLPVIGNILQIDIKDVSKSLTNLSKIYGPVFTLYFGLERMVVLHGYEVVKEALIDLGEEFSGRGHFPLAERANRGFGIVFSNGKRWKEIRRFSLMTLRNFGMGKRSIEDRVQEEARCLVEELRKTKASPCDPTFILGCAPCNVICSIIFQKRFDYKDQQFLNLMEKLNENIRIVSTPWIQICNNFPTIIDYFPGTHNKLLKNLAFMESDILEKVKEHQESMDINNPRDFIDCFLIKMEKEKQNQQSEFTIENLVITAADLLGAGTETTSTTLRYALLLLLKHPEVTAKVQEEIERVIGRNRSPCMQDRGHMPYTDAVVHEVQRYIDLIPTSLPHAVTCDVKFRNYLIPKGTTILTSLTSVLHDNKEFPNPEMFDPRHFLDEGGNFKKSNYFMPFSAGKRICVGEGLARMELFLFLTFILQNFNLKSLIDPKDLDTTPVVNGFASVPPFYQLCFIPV

inhibition, active:
Cc1nn(CC(=O)Nc2nc3ccccc3s2)c(C)c1[N+](=O)[O-] 52.2%
CCOC(=O)C1=C(C)NC(C)=C(C(=O)OCC)C1C1=COCCO1 88.8%
Cc1c(CCO)c(=O)n(-c2ccccc2)n1S(=O)(=O)c1ccc(F)cc1 78.5%
Cc1ccc(C)c(NC(=O)C2Cc3ccccc3CN2C(=O)OCc2ccccc2)c1 (configuration not stated) 62.3%
Cc1ccnc(N2CCCC(C(=O)Nc3cc(F)ccc3C)C2)n1 (configuration not stated) 99.2%
COc1cc(N=Cc2c(O)[nH]c3ccccc23)cc(OC)c1OC 63.9%
Cc1nn(-c2ccccn2)c2c1C(c1ccncc1)C1=C(CC(C)(C)CC1=O)N2 (configuration not stated) 98.7%
Cc1cc(C)c(S(=O)(=O)NCCCN2CCOCC2)cc1Br 53.9%
O=C1c2ccccc2C(Nc2ccc3c(c2)OCCO3)N1Cc1ccco1 (configuration not stated) 72.9%
Cc1nnsc1S(=O)(=O)Cc1ccccc1Cl 56.2%
Nc1ncc(-c2cc3ccccc3oc2=O)s1 51.3%
CCN(CC)C(=O)CSc1nnc(-c2ccc(S(=O)(=O)NCc3ccccc3Cl)cc2)o1 65.4%
COc1cccc(OCCOc2cccc(/C=N/n3cnnc3)c2)c1 54.7%
Cc1cc2[nH]ncc2cc1NC(=S)NC(=O)c1ccccc1 99.2%
O=C(COc1ccc2c3c(c(=O)oc2c1)CCC3)NC1CCCCC1 54.4%
CC1Cc2ccccc2N1C(=O)CSc1nc2ccccc2o1 (configuration not stated) 76.8%
Cc1nc(CNS(=O)(=O)c2ccc(Oc3ccccc3)cc2)cs1 73.1%
CCOc1ccc(OCC)c(-c2c(=O)n(OCc3ccc(Cl)cc3)c3ccccc3[n+]2[O-])c1 76.2%
Cc1nc2c(-c3ccc(F)cc3)c(C)nn2c(C)c1CCC(=O)N1CCN(c2ccccn2)CC1 54.1%
COc1ccc(N2CCN(Cc3ccc(Br)s3)CC2)cc1 96.1%

inhibition, inactive:
COC(=O)Cn1nc(-c2ccccc2)c2cc(Cl)ccc21 21.2%
Cc1ccc(S(=O)(=O)c2c(N)n(C)c3nc4ccccc4nc23)cc1 47.7%
CCN(CC)C(=O)C1CCC(C)(C(=O)O)C1(C)C (configuration not stated) -4.4%
CC(NC(=O)COc1ccccc1)C(=O)NC1=NCCS1 (configuration not stated) 10.5%
O=C(N1CCOCC1)N(Cc1ccccc1)c1ccccn1 31.3%
O=C(OCC(=O)c1cccs1)C1=COCCO1 2.6%
CC1(C)C(=O)C2(CCCCC2)C(=O)OC1c1cccs1 (configuration not stated) 15.1%
O=C(NCc1cccs1)c1ccc2c(c1)ncn2C1CCCC1 5.6%
O=C(Nc1cnccn1)c1cccnc1 -4.8%
O=C(c1cccc(C(=O)N2CCc3ccccc32)n1)N1CCc2ccccc21 12.3%
COC(=O)Cc1cc(=O)oc2c(C)c(O)ccc12 17.9%
CCOc1ccc(S(=O)(=O)N(CC(=O)O)c2ccccc2)cc1 2.3%
Cc1cc(C)c(OCC(=O)N/N=C/c2ccco2)c(C)c1 41.2%
Cc1nnc(NC(=O)CCCOc2ccccc2)s1 24.7%
O=C(O)CCC(=O)N(Cc1cccs1)Cc1cccs1 -5.7%
CCOCCCNC(=O)C(NC(=O)c1ccc(=O)[nH]c1)c1ccc(Cl)cc1 (configuration not stated) -4.8%
O=C1c2ccccc2C(=O)N1CCc1nn[nH]n1 -6.8%
OCCNc1nc2ccccc2n1-c1ncnc2sc3c(c12)CCC3 -6%
CCc1ccc2nc3sc(C(=O)Nc4nnc(CC)s4)c(N)c3cc2c1 39.6%
C/C(=N\O)C1(C)N(O)C(C)(C)C(c2ccc(Br)cc2)=[N+]1[O-] (configuration not stated) -15.7%
O=C(c1cccnc1NCc1ccccc1)N1CCOCC1 5.8%
CCOC(=O)C1CCCN(C(=O)C2CCN(c3nnc(-n4cccc4)s3)CC2)C1 (configuration not stated) 5.1%
CCOC(=O)CCP(=O)(O)C(O)(c1ccccc1)c1ccccc1 -0.4%
Cc1ccc(C2=CSC3=NS(=O)(=O)CCN23)cc1C 2.5%
c1ccc(CC2CCN(c3nc4ccccc4n4cnnc34)CC2)cc1 -7.7%
CN1CCN(S(=O)(=O)c2ccc3[nH]cc(C(=O)O)c(=O)c3c2)CC1 3.6%
CCOc1ccc(OCc2ccc(C(=O)Nc3cccc(C)n3)o2)cc1 35.8%
Cc1nc(-c2ccccc2)sc1C(=O)/C=C/c1ccccc1 16.8%
CN(C(=O)C1CCOC1)c1nnc(-c2cccnc2)s1 (configuration not stated) 5.3%
Cc1csc(=NC(=O)c2ccccc2)n1CCO 49.7%
O=C(NCCN1CCN(Cc2ccccc2)CC1)c1cc2c(=O)[nH]c3ccccc3c2s1 -2.7%
Nn1cnnc1N/N=C/c1cc([N+](=O)[O-])c(Cl)cc1Cl 15.9%
O=C(CC1N=C2c3ccccc3N=C(SCc3ccccc3Cl)N2C1=O)NCc1ccco1 (configuration not stated) 37.8%
COc1ccc(CCN(C)C(=O)C2CCCN(Cc3ccc(OC)c(OC)c3)C2)cc1OC (configuration not stated) 13.3%
O=c1c2ccccc2c(-c2ccc(Br)cc2)nn1Cc1ccccc1 33%
Cc1ccn2cc(C(=O)NC3CCN(Cc4ccccc4)CC3)nc2c1 11.4%
CCn1nc(NC(=O)c2ccco2)c2cc3ccc(C)cc3nc21 7.9%
CCOC(=O)N1CCN(C(=O)CN(C2CCCCC2)S(C)(=O)=O)CC1 -5.6%
Nc1nc(C23CC4CC(CC(C4)C2)C3)cs1 40.8%
O=C(Cn1cc(-c2nnnn2-c2ccc(Cl)cc2)c(=O)c2ccccc21)c1ccccc1 -16.7%
O=C(NCc1ccccn1)c1cnc2sccn2c1=O -12.6%
CN1CCN(CCCNC(=O)c2cc3c(=O)oc4ccccc4c3s2)CC1 -1.6%
CCCn1c(=O)c2ccccc2n2c(SCC(=O)/C(C#N)=C(\C)N)nnc12 4.2%
COC(=O)c1cc(OC)c(OC)cc1NC(=O)CSc1ccc(C)cc1 29.5%
Cc1ccc(N2CCN(/N=C/c3cccs3)CC2)cc1 35.3%
CCOC(=O)CSc1nc2c(sc(=S)n2CCc2ccccc2)c(=O)n1Cc1ccco1 20.9%
O=C(Nc1ccc(N2CCN(C(=O)c3ccccc3)CC2)c(Cl)c1)c1cccnc1 22.7%
Cc1ccc(C(=O)COc2cccc(NC(=O)c3ccco3)c2)cc1 32.7%
CN(C)/C=C1/Nc2ccccc2C1=O 14.3%
CC(C)(C)c1ccc(NC(=O)NCc2ccco2)cc1 2%
CC1CCN(CC(=O)c2c[nH]c3ccccc23)CC1 12.2%
Nc1nonc1C(=O)NCCc1ccccc1 31.5%
Cc1ccc(Cc2nc(-c3cccc(C)c3)no2)cc1 2.2%
NS(=O)(=O)c1ccc(NS(=O)(=O)/C=C/c2ccccc2)cc1 38.8%
CCN(CC)S(=O)(=O)c1cc([N+](=O)[O-])ccc1NNC(=O)Nc1ccccc1 -12.2%
COC(=O)Cn1cc(C(=O)c2cccs2)c2ccccc21 26%
CCC(=O)Oc1cccc(C(=O)Nc2ccc(-c3nnc(-c4ccco4)o3)cc2)c1 48.6%
CCOC(=O)CNC(=O)CSc1nnc(COc2ccc(Cl)cc2)n1CC 14.7%
CCOC(=O)CSC1=C(C#N)C(c2sccc2C)CC(=O)N1 (configuration not stated) 22.9%
CC(=O)OC(C(=O)NCCc1ccccc1)c1cccnc1 (configuration not stated) 0%
S=c1[nH]nc(-c2ccc(Cl)cc2)n1CC1CCCO1 (configuration not stated) 41.3%
O=C(O)Cc1ccc(NC(=O)C2CCCCC2C(=O)O)cc1 (configuration not stated) 2.3%
CCC(C)n1[nH]c(=O)c2c(C)cc(C)nc21 (configuration not stated) 10.9%
CCCN1C(=O)C(NC(C)=O)c2cc(OC)ccc21 (configuration not stated) -12.9%
Cc1oc2nc(SCC(=O)NCc3cccnc3)nc(N)c2c1C 8%
Cc1c(C#N)c(NC(=O)c2ccccc2)n(Cc2ccccc2)c1C 22.6%
N#Cc1c(/N=C/N2CCCC2)oc(-c2ccccc2)c1-c1ccccc1 45.7%
O=C(CCc1ccccc1)Nc1cccc(-c2nnc(-c3ccco3)o2)c1 18.2%
Cc1ccsc1-c1nc(CSCC(=O)NCCN2CCCC2)c(C)o1 1.6%
Cc1cccc(C(=O)NCCCN2CCCC2=O)c1 21.8%
Cc1c(Cl)c([N+](=O)[O-])nn1Cc1ccc(C(=O)N/N=C\c2cc(Cl)ccc2O)o1 31.1%
COc1cccc(OC)c1C(=O)Nc1nnc(C(C)C)s1 -6.4%
CCOC(=O)N1CCN(C(=O)c2cc3c(-c4ccc(Cl)cc4)nn(C)c3s2)CC1 9.1%
O=S(=O)(c1cccc2nonc12)N1CCN(c2cccc(Cl)c2)CC1 1.5%
COc1ccc(NC(=O)C(NC(C)=O)C(=O)NCc2ccccc2Cl)cc1 (configuration not stated) 12.9%
Cc1ccc(CNC(=O)C2CC(=O)N(C3CCCCCCC3)C2)cc1 (configuration not stated) -2.5%
O=C(NCC1CCCO1)C(C(=O)c1ccccc1)n1cc(Cl)ccc1=O (configuration not stated) -6.7%
O=C(CSc1nnc(-c2ccccc2)o1)N1CCOCC1 -12.3%
CCOC(=O)c1c(CN2CCOCC2)n(-c2ccccc2)c2ccc(O)cc12 31.8%
CC1CCc2c(sc(NC(=O)c3ccc(Cn4cc(Br)cn4)o3)c2C(N)=O)C1 (configuration not stated) 28.9%
COc1nc(N=C(N)N)nc2c(C)cccc12 -8.7%
Cc1cc(C(=O)Nc2ccccc2N2CCOCC2)c2ccccc2n1 29.8%

From PubChem BioAssay AID778 (Sanford-Burnham Center for Chemical Genomics, 2007)
